Molecules are shown by their SMILES. Screen size: about 69,000 compounds; about 8,600 (12%) showed an effect of 50% or more. Many of the other results were omitted from the sample, so strong results are more common in it than they were.

The subject of this test is Plasmodium berghei. Nature of the test: Screen against P. berghei liver stage (PbLuc), transformed with Luciferase, at 10uM. The test is classed as functional, HepG2. Particulars: tested at 10 uM.
As for `CC(=O)N1CCCC2(CCN(c3ccccc3)C2=O)C1` (centres undefined), the INHIBITION is recorded as 2.58%.

Take `Cn1nccc1CCC(=O)N1CCC(c2cnccn2)CC1`: the INHIBITION was determined as 54.4%. For `Cc1nc(C2CCCN2C(=O)CC2CCCC2)ncc1C(N)=O` (centres undefined), the INHIBITION is 17.1%. Turning to `CC(C)C(=O)N1CCN(C(=O)c2cscn2)[C@H]2CS(=O)(=O)C[C@H]21`, the INHIBITION is 26.8%.

Turning to `O=C(NCCN1CCCCC1=O)C1CCC(=O)N(C2CCCC2)C1` (centres undefined), the INHIBITION amounted to 55.6%. For the molecule `CCc1nc(CN2CCN(C(=O)c3cc(C)no3)CC2)cs1`, the INHIBITION is -35.7%.

Regarding `c1ccc(CN2Cc3[nH]nc(COCC4CC4)c3C2)nc1`, the INHIBITION is 30.5%. On to `O=C(NC[C@H]1OC[C@@H](NC2CCOCC2)[C@@H]1O)Nc1ccccc1`, for which the INHIBITION is reported as 51%. As to `O=C(c1ccoc1)N1CCC2(CC1)C(=O)Nc1ccccc12`, the INHIBITION is 25.4%. For the molecule `O=C1COC2(CCN(c3cccc(F)c3)CC2)CN1Cc1ccccn1`, the INHIBITION is 42.3%. Consider `O=c1n(Cc2ccc(C(F)(F)F)cc2)nc2ncccn12`, for which the INHIBITION is reported as -80.9%. With `COc1ccc(OC)c(C2CCN(C3CCN(C(C)=O)CC3)C2)c1` (centres undefined), the INHIBITION turned out to be 27.7%. As to `O=C(O)c1c(-c2cncnc2)ncc2c1CCN(CC1CCOC1)C2` (centres undefined), the INHIBITION was found to be 43%. In the case of `COCC(C)Nc1ccc(-c2nc(Cc3ccc(F)cc3)no2)cn1` (centres undefined), the INHIBITION came to 49%.

For `CCc1cnc(CN(C)C2CCN(CC3CCOCC3)C2)o1` (centres undefined), the INHIBITION was found to be 5.85%. Turning to `Cc1ccsc1-c1cccc(-c2ccn(CC3CCNC3)n2)c1` (centres undefined), the INHIBITION is 72.6%. As to `Cc1ccc(CCC(=O)N2CCOCC2c2ncon2)c(C)c1` (centres undefined), the INHIBITION is reported as -56.7%.

Regarding `CCCc1cc(NC(=O)c2ccc(Cl)c(N3CCNC3=O)c2)n[nH]1`, the INHIBITION is on record as -26.4%. Take `Cc1sc2c(C3CCCN(C(C)C)C3)nc(C)n2c1C` (centres undefined): the INHIBITION was determined as -12.9%.

Turning to `Cc1noc2nc(C3CCN(Cc4ccccn4)CC3)cc(C(F)F)c12`, the INHIBITION is 47.1%. Then `Cc1noc(C(C)C)c1C(=O)NCc1ccc(N(C)C)c(F)c1`, with 29.2%; and `CN(C)[C@@H]1CN(C(=O)COc2cccc(F)c2)C[C@H]1O`, with 54.5%. Take `O=C(CCc1ccccc1F)NC1CCCN(c2ccccn2)C1` (centres undefined): the INHIBITION turned out to be -40.55%. As for `Cc1cc(CN2C[C@@H]3COC[C@]3(CN(C)C)C2)no1`, the INHIBITION is listed as 18.8%. On to `CN(C)C1(CNc2nccc(C3CCCC3)n2)CCOCC1`, for which the INHIBITION is on record as -15.3%. Regarding `O=C(O)c1cc2c(nc1-c1ccsc1)CCN(C(=O)C1CC1)CC2`, the INHIBITION is on record as 40.8%. Consider `CC(C)n1[nH]c(=O)c2c1NC(=O)CC2c1ccncc1` (centres undefined), for which the INHIBITION is -19.1%.

Turning to `Cc1cc(NC(=O)CCn2nc(C)c3ccccc32)n(C)n1`, the INHIBITION is on record as 26.7%. `Cc1ccc(CN[C@@H]2COC[C@H]2Cc2cc(C)no2)cc1`: the INHIBITION came out at -22.6%. As to `Cc1cccc(Nc2ccc(C3CCCCN3)cn2)n1` (centres undefined), the INHIBITION was 70.3%. Regarding `CCn1ncc2c1C(COC)CN(S(=O)(=O)N(C)C)C2` (centres undefined), the INHIBITION is recorded as 10%.

Turning to `c1c(CN2CCCC2)nc2n1CCN(CC1CC1)C2`, the INHIBITION is on record as -44.4%.

Regarding `Cc1cc(C)cc(OCC(=O)N2CCCC2)c1`, the INHIBITION stood at -55.3%.

With `CC(C)NC(=O)CC(C)NCc1ccc(F)cc1Cl` (centres undefined), the INHIBITION is on record as 53.6%. Then `CNC(=O)c1sc2ccccc2c1CC1CCCCN1Cc1ncc[nH]1` (centres undefined), with 42.2%; and `CN(C)CC(C)(C)Cn1cnc(-c2ccccc2)c1-c1ncc[nH]1`, with 18.8%.

In the case of `CN1CCCC(Cc2cncc(Br)c2)CC1` (centres undefined), the INHIBITION amounted to 44.9%. The figure for `CC(C)[C@H]1CN(Cc2ccccn2)C[C@@H]1NS(=O)(=O)C1CC1` is 67.5%. Take `O=C(O)c1ccc(CC2CCN(Cc3ccc(-c4cc[nH]n4)o3)C2)cc1` (centres undefined): the INHIBITION is reported as 67.8%.

Consider `O=c1[nH]c(COc2cccc(F)c2)nc2c1CCNC2`, for which the INHIBITION came to 15.8%.

In the case of `c1ccc(-c2nnn3c2COC(CNCC2CC2)C3)cc1` (centres undefined), the INHIBITION is 42.7%. Turning to `CN(C)C(=O)Cn1c2c(ccc1=O)CCN(Cc1cnn(C)c1)CC2`, the INHIBITION is reported as 52.4%. As to `O=C(NCCc1nccs1)[C@H](c1ccccc1)n1cnnn1`, the INHIBITION was -20.8%. On to `CCN(Cc1ccccc1C)S(C)(=O)=O`, for which the INHIBITION was determined as 5.15%. As for `Cn1ccc(C(=O)N2CCN(c3cc(C#N)ccn3)CC2)cc1=O`, the INHIBITION is given as 59.4%. `CCOc1cc(C)nc(N2CCN(C(C)c3nc(C)no3)CC2)n1` (centres undefined): the INHIBITION was 18.7%. Then `O=C(c1sccc1C1CC1)N1CCCN(c2cccnn2)CC1`, with 15.7%. As to `COc1ccc(CN2CCn3cccc3C2C)cc1F` (centres undefined), the INHIBITION was found to be 59.4%. On to `CC(C)c1ocnc1C(=O)N1CC(=O)Nc2cccnc21`, for which the INHIBITION amounted to 37.1%.

Consider `Cn1cc(C(=O)N2CCSc3ccccc32)ccc1=O`, for which the INHIBITION is on record as 33.8%. In the case of `Cc1nc[nH]c1C(=O)N1CCCC2(C1)C(=O)N(C)c1ccccc12` (centres undefined), the INHIBITION is recorded as 9.57%. Regarding `CC(=O)c1cccc(NC(=O)c2cnc(N3CCN(C)CC3)nc2C)c1`, the INHIBITION came to 7.83%. `Cc1ccc2[nH]c(=O)cc(C(=O)NCCCn3nccc3C3CC3)c2c1`: the INHIBITION is -7.16%. For `Cc1ccc(S(=O)(=O)NC(=O)CCc2ccccc2)cc1N(C)C`, the INHIBITION turned out to be 12.589%. Regarding `CC(=O)N1CCc2c(nc(N(C)C)nc2NCCC2CCCCO2)C1` (centres undefined), the INHIBITION was 45.1%. Consider `Cn1ccnc1CNCCNc1ncc(Cl)cc1Cl`, for which the INHIBITION was 1.51%. The figure for `CC(C)C(=O)N1CC[C@H]2N(C)CC[C@@]2(C(=O)N2CCOCC2)CC1` is 14.9%; for `Cc1cnc(N2CCC3(C2)C(=O)N(C)CCN3Cc2cccnc2)nc1` (centres undefined) it is -50.6%.

On to `O=C(CCn1ncc2c(Cl)cccc21)NCCCn1cccn1`, for which the INHIBITION is -2.28%. Then `Cc1nnc2n1CCN(C(=O)c1cc(C)n(-c3ccccc3)c1C)C2`, with 44.3%. On to `CCC(CC#N)n1ccc(C(F)(F)F)n1` (centres undefined), for which the INHIBITION came out at 21.9%. As to `O=C(CN1C[C@H]2CC(OCc3ccccc3)C[C@H]2C1)N1CCOCC1` (some centres undefined), the INHIBITION was -2.09%. On to `COC[C@]1(O)CCN(c2cc(N3CCOCC3)ncn2)CC1(C)C`, for which the INHIBITION is recorded as 32.3%. Regarding `CC(C)S(=O)(=O)N1CCC(c2[nH]ncc2S(C)(=O)=O)C1` (centres undefined), the INHIBITION is on record as 37.6%. As to `Cc1nccc(CNc2cc(N3CCCC3CO)ncn2)n1` (centres undefined), the INHIBITION is on record as -0.219%. Then `Cc1csc(NC(=O)c2ccc(NC(=O)N3CCOCC3)cc2)n1`, with -37.4%; and `CC(NC(=O)NCc1ccc(Cl)s1)c1ccccn1` (centres undefined), with 17.7%.

`Cn1nc2c(cc1=O)CN(Cc1nc(-c3ccccn3)no1)CC2`: the INHIBITION amounted to -19.7%. Take `O=C1CSC(c2cccnc2)c2c(n(C3CCOCC3)[nH]c2=O)N1` (centres undefined): the INHIBITION is listed as 48.1%. Then `O=C(NCC1CC1)[C@H]1C[C@@H]2CCN(Cc3nccs3)C[C@@H]2O1`, with 25%; and `COCc1cc(NCC(F)(F)F)n2nccc2n1`, with 7.24%. The figure for `Cc1ccc(C)c(OCC(=O)NC2CCN(c3ccccn3)CC2)c1` is -43.2%; for `CCN1C[C@H]2CCN(C(=O)c3cc[nH]n3)CC[C@H]2S1(=O)=O` it is 63.5%; for `CCc1cnc(N)nc1N(C)CCc1cnn(C)c1` it is 2.84%.

In the case of `Nc1cc2c(nn1)CCN(C(=O)CC1CCCCC1)C2`, the INHIBITION is 50.3%. Turning to `CN[C@@H]1CCC[C@@H](Oc2ccccc2Oc2ccc(C)cc2)[C@@H]1O`, the INHIBITION amounted to 60.2%. For the molecule `O=C(c1cccnc1)N1CCC2(CC1)CC(Oc1ccccc1)CO2` (centres undefined), the INHIBITION is 34.4%.

As to `O=C(c1ccccc1)N1CCC2(CC1)CNc1c(F)cccc12`, the INHIBITION turned out to be 60.3%. `CC(C)c1cc(NCc2csc(C(C)C)n2)nc(N)n1`: the INHIBITION came out at 58%. With `O=C(NCC1CCN(Cc2cc3ccccc3[nH]2)C1)C1CCCCC1` (centres undefined), the INHIBITION stood at 54.1%.

For `Cc1ncc(CN2CCCC(c3cc(C(F)(F)F)[nH]n3)C2)s1` (centres undefined), the INHIBITION is given as -17.6%. Consider `CC(NC(=O)C1CCCC1)c1nc(-c2ccccc2)c[nH]1` (centres undefined), for which the INHIBITION is given as 31.7%. Then `O=C(NCc1cccs1)c1nc2c(o1)CN(CC1CC1)C2`, with -31.4%; and `CC(C)c1ccc(C(C)N2CCCN(C(N)=O)CC2)cc1` (centres undefined), with -18.7%. As to `CC(C)CN1CCN(S(=O)(=O)c2cn(C)cn2)Cc2cccnc21`, the INHIBITION was determined as 48.7%.

Consider `c1cnn(C[C@@H]2C[C@@H]3CN(CC4CC4)CC[C@@H]3N2c2nccs2)c1`, for which the INHIBITION was 79.2%. In the case of `CO[C@@H]1CCN(Cc2cnn(C)c2)[C@@H]2CN(Cc3ccco3)C[C@@H]21`, the INHIBITION stood at 7.11%. Turning to `COc1ccc(OC)c(C2CCN(C(=O)CCc3n[nH]c(N)n3)C2)c1` (centres undefined), the INHIBITION came out at -24%. Then `CCN(C)c1ncnc2c1CCN(Cc1ccc(OC)cc1)CC2`, with 34.1%; and `CCc1nsc(N2CCN(C(=O)COc3ccccc3)CC2)n1`, with -39.2%; and `CC(C)C(NC(=O)NCCNc1ccccn1)c1cccs1` (centres undefined), with 50.4%. For the molecule `c1cc(OCc2ccc3c(c2)OCCO3)ccc1CNC1CC1`, the INHIBITION is recorded as 25.3%.

Consider `Cc1cc(NC(=O)NC(C)(C)c2nc(C)c(C)s2)no1`, for which the INHIBITION came to 29.1%. As to `Cc1cccc2c1nc1n2[C@@H](CNC(=O)c2ccccn2)COC1`, the INHIBITION turned out to be 37.4%. As to `CCCc1nnc2sc(C3CCS(=O)(=O)CC3)nn12`, the INHIBITION amounted to 33%. Turning to `O=C(CCO)N1C[C@H]2CN(c3ccccc3)C(=O)[C@H]2C1`, the INHIBITION was -73.8%. On to `Nc1cncc(C(=O)N2Cc3ccccc3OC3(CCOCC3)C2)c1`, for which the INHIBITION is reported as 22%. The figure for `CN1CCC/C1=N\S(=O)(=O)c1ccc(NC(=O)c2cccs2)cc1` is 23.4%. For the molecule `c1nc(CNC2CCOCC2)c2n1CCCN(CC1CC1)C2`, the INHIBITION is on record as 45.1%. Then `Cc1cnccc1NCCNC(=O)C1CCCN(Cc2ccco2)C1` (centres undefined), with 24.3%. Regarding `CCC(NC(=O)NCC(=O)Nc1ccc(F)cc1)c1ccncc1` (centres undefined), the INHIBITION is recorded as 58.3%. As to `CN(C)CCN1CCCC12CCN(C(=O)c1cccnc1)CC2`, the INHIBITION came out at 11.6%. Regarding `COCC(=O)N1CCCC(c2csc(NC(C)=O)n2)C1` (centres undefined), the INHIBITION is listed as -55%. With `CC(c1ccccc1)n1cc2nc(N(C)C)[nH]cc-2c1=O` (centres undefined), the INHIBITION is recorded as 15.7%.
